The other results are listed elsewhere or left out. Calls of active or inactive are those of the source.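 The calls were made as follows: active = calcium signal rise, corrected for plate position, at least 3 library SD high, with starting brightness within 5 such deviations; inactive = the rest.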

Chain of Mas-related G-protein coupled receptor member X1 (Homo sapiens) (Q96LB2 whole entry, looked up): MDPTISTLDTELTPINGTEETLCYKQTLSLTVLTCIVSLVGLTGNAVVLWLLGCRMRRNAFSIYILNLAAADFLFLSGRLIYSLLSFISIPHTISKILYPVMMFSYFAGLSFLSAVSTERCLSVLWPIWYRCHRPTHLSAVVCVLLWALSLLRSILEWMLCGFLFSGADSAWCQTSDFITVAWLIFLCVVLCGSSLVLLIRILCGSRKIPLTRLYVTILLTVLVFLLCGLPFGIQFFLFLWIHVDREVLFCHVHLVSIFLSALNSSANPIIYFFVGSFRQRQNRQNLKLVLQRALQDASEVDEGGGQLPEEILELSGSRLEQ

This test has as its target Mas-related G-protein coupled receptor member X1 (Homo sapiens) (UniProt Q96LB2). Nature of the test: MrgX1 receptor agonists, duplicate retest, confirmation, HEK293 cells, Fluo-4 calcium flux (AID 602412). As to conditions: MrgX1-HEK293, Fluo-4 calcium fluorescence, FDSS, at 10 µM; stronger effect = higher value.
Turning to `CCCCC(=O)NNC(=S)NC(=O)C(c1ccccc1)c1ccccc1`, the outcome was inactive.
`CCOC(=O)c1[nH]c2ccc(C)cc2c1N=C(C)N(C)C`: the activation is 185% (active).
Consider `O=C(CCN1CCc2ccccc2C(O)(c2ccccc2)C1)c1ccc2c(c1)OCCO2` (centres undefined), for which the activation is 192% (active).
Same read-out and setting: the same measure for `O=C1C(=O)N(CC2COc3ccccc3O2)c2ccccc21` (centres undefined): 226% (active); for `Cc1ccc(-n2[nH]c(C)c(/C=N/N3C(=O)c4cccc5cccc(c45)C3=O)c2=O)cc1`: 601% (active); for `Cc1cc2oc3ccc(NCCC4CCCN4C)cc3c(=O)c2cc1C` (centres undefined): 311% (active).
As to `CC(=O)OC(C)C[N+](C)(C)C` (centres undefined), the activation is 483% (active).
As for `Cc1[nH][nH]c(=O)c1C(c1ccc(-c2ccc(Cl)cc2)o1)c1c(C)[nH][nH]c1=O`, the activation is 187% (active).
On to `OCc1ccc(OCCCOc2cccc3cccnc23)cc1`, for which the result was inactive.
On to `Cc1ccnc(-n2sc3ccccc3c2=O)n1`, for which the activation is 170% (active).
The same measure, in the same setting: as for `N=C(N)SCc1cccc2ccccc12`, the figure is 199% (active); as for `CC(C)CC(=O)NC(=S)NNC(=O)c1cccc([N+](=O)[O-])c1`, 268% (active); as for `O=c1c2cc(Br)ccc2nc(-c2cccc(Cl)c2)n1O`, 415% (active).
Regarding `COC(=O)c1ccc(C2C3=C(Nc4nnnn42)c2ccccc2OC3)cc1` (centres undefined), the result was inactive.
`CC(C)(C)Nc1c(-c2cccs2)nc2ccccn12`: the activation was 181% (active).
On the same count and under the same terms, as for `COc1ccc(C(=O)NNC(=S)NC(=O)c2ccccc2)cc1`, the figure is 570% (active); as for `CCCc1cc(=S)n2c([nH]c3ccccc32)c1C#N`, 266% (active).
The same measure, in the same setting: the same measure for `O=C(Nc1ccccc1)c1nnsc1S(=O)(=O)c1ccc(Cl)cc1`: 210% (active); for `COc1ccc(C(=O)NC(=S)NNC(=O)c2c(-c3ccccc3)noc2C)cc1`: 506% (active).
The same measure, in the same setting: as for `COc1ccc(Nc2nc(-c3cccnc3)nc3ccccc23)cn1`, the figure is 127% (active).
For `CCN(CC)c1ccc2oc(=O)c(C)nc2c1`, the outcome was inactive.
`Cc1ccc(NC2(C#N)C(=O)Nc3ccccc32)cc1` (centres undefined): the activation is 191% (active).
In the case of `Fc1ccc2[nH]c3c(N4CCSCC4)ncnc3c2c1`, the activation is 252% (active).
Regarding `COC(=O)c1ccc(COC(=O)C2CCN(S(=O)(=O)c3c(Cl)cccc3Cl)CC2)o1`, the outcome was inactive.
As for `O=C(CC(O)(C(F)(F)F)C(F)(F)F)Nc1ccc(Cl)c(Cl)c1`, the activation was 242% (active).
On to `CC(Oc1ccc2ccccc2c1)C(=O)NNC(=S)NC(=O)c1ccco1` (centres undefined), for which the activation was 265% (active).
Regarding `CC1CCCCN1S(=O)(=O)c1ccc(C(=O)Nc2nnc(-c3cccs3)o2)cc1` (centres undefined), the activation is 88.3% (active).
Still for that read-out and setting: the same measure for `COc1ccccc1N(CC(=O)N1CCCCC1)S(=O)(=O)c1ccccc1`: 356% (active).
In the case of `Cc1c(C)c2c(OCC(=O)N[C@@H](C(=O)O)c3ccccc3)cc3c(c2oc1=O)CCC(C)(C)O3`, the result was inactive.
On the same count and under the same terms, the same measure for `COc1ccc(OC)c(C(=O)c2ccc(Cl)cc2)c1`: “inactive”.
For `O=C1Cc2ccccc2Sc2ccc(Cl)cc21`, the activation was 104% (active).
The same measure, in the same setting: as for `Cc1onc(-c2ccccc2)c1C(=O)NNC(=S)NC(=O)c1ccc(F)cc1`, the figure is 636% (active).
For the compound `Cc1nc(C)c(-c2csc(NCCc3ccccc3)n2)s1`, the activation was 170% (active).
With `COc1ccc2c(c1)OC(O)(C(F)(F)C(F)F)CC2=O` (centres undefined), the activation is 373% (active).
With `CCCc1[nH]nc2c1C(c1ccc(Br)s1)C(C#N)=C(N)O2` (centres undefined), the activation is 141% (active).
On the same count and under the same terms, as for `O=C(Nc1nnc(-c2ccccc2)o1)c1cc(-c2cccs2)nc2ccccc12`, the figure is 141% (active); as for `CC1(C(=O)O)CCC(C(=O)Nc2ccc(Cl)c(Cl)c2)C1(C)C` (centres undefined), 149% (active).
On to `CCCc1nc2c(c(=O)c3ccccc3n2C)c(=O)n1C1CCCCCC1`, for which the activation was 149% (active).
On to `COc1ccc(C(=O)NC(=S)NNC(=O)CCc2ccccc2)cc1`, for which the activation is 595% (active).

The values above are taken from PubChem BioAssay AID602412 (Johns Hopkins Ion Channel Center, 2012).
